# A number with no mark means an inactive call. Inconclusive results are not listed. Entries that show only a call come without a potency. The source made the active and inactive calls. The call rests on the fitted dose curve; in most records, active means well fitted curve in the direction sought with a large enough effect; inconclusive means small, poorly fitted or top-dose-only effect, or another doubt; inactive means no such curve, though single readings can be large; an effect the other way counts as inactive or inconclusive.
# Assays:
# [1] = molecular target: Glutathione peroxidase 1 (Homo sapiens) (UniProt P07203); assay: Primary qHTS Assay for Inhibitors of Recombinant Selenoprotein Glutathione Peroxidase 1 (GPX1) (AID 1845191); further: nearly all actives have a fitted effect of over 65% in size
# Chain of Glutathione peroxidase 1 (Homo sapiens) (P07203 whole entry, looked up): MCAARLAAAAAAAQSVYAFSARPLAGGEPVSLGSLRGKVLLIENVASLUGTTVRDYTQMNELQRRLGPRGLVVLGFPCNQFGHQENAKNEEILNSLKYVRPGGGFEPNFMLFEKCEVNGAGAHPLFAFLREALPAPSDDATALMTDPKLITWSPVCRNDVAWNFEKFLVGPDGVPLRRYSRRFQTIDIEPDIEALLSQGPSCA
# Procedure, shortened: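 GR-coupled readout: NADPH consumption tracked by fluorescence, ex 340/em 450 nm, at t=0 and after 15 min at RT. Final mix 10 nM GPX1, 1 mM GSH, 0.5 mM CHP, 0.5 mM NADPH, 100 nM GR, 0.01% BSA, following 30 min enzyme–compound preincubation.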
# [2] = molecular target: Phospholipid hydroperoxide glutathione peroxidase GPX4 (Homo sapiens) (UniProt P36969); assay: Primary qHTS Assay for Inhibitors of Recombinant Selenoprotein Glutathione Peroxidase 4 (GPX4) (AID 1845192); further: nearly all actives have a fitted effect of over 65% in size; on activity change, negative = inhibition: series mostly up to about 50 µM
# Chain of Phospholipid hydroperoxide glutathione peroxidase GPX4 (Homo sapiens) (P36969 whole entry, looked up): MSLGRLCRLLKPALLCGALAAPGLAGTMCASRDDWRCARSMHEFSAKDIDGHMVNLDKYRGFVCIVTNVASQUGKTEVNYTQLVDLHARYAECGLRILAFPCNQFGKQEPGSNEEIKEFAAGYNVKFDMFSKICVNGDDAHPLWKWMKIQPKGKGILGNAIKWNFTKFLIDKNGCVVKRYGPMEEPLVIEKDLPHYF
# Procedure, shortened: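 Steps: GPX4 plus compound, 30 min RT; add GR/GSH/NADPH master mix; start with cumene hydroperoxide; read 340/450 nm fluorescence at 0 and 15 min. Finals were 200 nM GPX4, 1 mM GSH, 0.5 mM CHP, 0.5 mM NADPH, 100 nM GR.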
# [3] = molecular target: Luciferin 4-monooxygenase (Photinus pyralis) (UniProt P08659); assay: Primary firefly luciferase (FLuc) qHTS assay for identification of artifact compounds. (AID 1845220); further: nearly all actives have a fitted effect of over 60% in size; further: potency means the concentration at half of the fitted maximal effect; on activity change, negative = inhibition: series mostly up to about 54 µM
# Procedure, shortened: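 D-luciferin and ATP (10 uM each, final) in Tris acetate buffer pH 7.6 were incubated with compounds for 15 min at room temperature. The reaction was started with 10 nM Photinus pyralis luciferase and luminescence read after 5 min. Percent inhibition was fitted to a 4-parameter Hill equation.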
# [4] = Primary fluorescence-based thiol-reactive (MSTI) qHTS assay for identification of artifact compounds. (AID 1845221); further: nearly all actives have a fitted effect of over 65% in size; further: potency means the concentration at half of the fitted maximal effect;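 on activity change, negative = thiol reactive: series mostly up to about 54 µM; thiol-reactive compounds lower the probe fluorescence signal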
# Procedure, shortened: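 Reactivity toward the thiol probe MSTI (4 uM) is scored by fluorescence at Ex/Em 525/598 nm after 1 h at room temperature. Acetyl-MSTI and MSTI define the activity scale.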
# [5] = system: Nanoluciferase (engineered Oplophorus gracilirostris luciferase); assay: Primary Nanoluciferase (NLuc) qHTS assay for identification of artifact compounds. (AID 1845222); further: series mostly up to about 54 µM
# Procedure, shortened: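 Diluted conditioned medium from NLuc-expressing S16 cells treated with compounds for 15 min at room temperature, then Nano-Glo substrate added; luminescence read after 5 min. Percent inhibition versus no-enzyme and DMSO controls fitted to 4-parameter Hill equation.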
# [6] = Primary redox qHTS assay for identification of artifact compounds. (AID 1845223)
# Procedure, shortened: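 Redox-cycling detection via DTT (250 uM final) oxidation coupled to Amplex Red (25 uM)/HRP (250 mU/mL) in HBSS. 15 min preincubation plus 30 min after DTT, room temperature. Ex/Em 525/598 nm; 4-parameter Hill fit against DMSO and 10 uM DA3003.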
Structure (SMILES),Potency [1],Potency [2],Potency [3],Potency [4],Potency [5],Potency [6],"activity, negative = inhibition [1]","activity change, negative = inhibition [2]","activity change, negative = inhibition [3]","activity change, negative = thiol reactive [4]","activity, negative = inhibition [5]",redox activity (% of DA3003) [6]
CC(C)n1c(=O)c(C(=O)NC2CC3CCC(C2)N3C[C@@H](O)CN(C)S(C)(=O)=O)cc2ccccc21 (some centres undefined),inactive,inactive,inactive,inactive,inactive,inactive,–,–,–,–,–,–
O=C(OC1CN2CCC1CC2)N1CCc2ccccc2C1c1ccccc1 (centres undefined),inactive,inactive,inactive,inactive,inactive,inactive,–,–,–,–,–,–
Cn1cc(-c2ccc(S(=O)(=O)n3ccc(/C=C/C(=O)Nc4ccccc4N)c3)cc2)cn1,inactive,inactive,inactive,inactive,inactive,inactive,–,–,–,–,–,–
COc1cc(N2CCC(N)CC2)ccc1Nc1ncc(Cl)c(-c2c[nH]c3ccccc23)n1,inactive,inactive,inactive,1.89 µM (active),inactive,inactive,–,–,–,–,–,–
COc1ccncc1C(=O)NC(=O)Nc1ccc(-c2ccccc2)c(C(F)(F)F)c1,inactive,inactive,inactive,inactive,inactive,inactive,–,–,–,–,–,–
O=C(Nc1ccccc1)c1ccc(Nc2nnc(-c3ccc(O)cc3)c3ccccc23)cc1,inactive,inactive,inactive,inactive,inactive,inactive,–,–,–,–,–,–
C/C=C(/C)C(=O)O[C@@H]1C[C@@H](OC(=O)CC(C)C)C2(C)C3C(=O)C=C(C)C2C3C1(C)C (some centres undefined),inactive,inactive,inactive,inactive,inactive,inactive,–,–,–,–,–,–
O=C1c2ccc(Nc3ccc(F)cc3F)cc2CCc2ccc(OCC(O)CO)cc21 (centres undefined),inactive,inactive,inactive,inactive,inactive,inactive,–,–,–,–,–,–
Nc1cccc(CNC(=O)c2ccc(Oc3ccc(OCc4cccc(F)c4)cc3)nc2)c1,inactive,inactive,inactive,inactive,inactive,inactive,–,–,–,–,–,–
CC(=O)OC1C(OC(=O)c2ccccc2)C2C(=C(C)CCC2(C)C)C23CCC(C)(C2)C(=O)CC13 (centres undefined),inactive,inactive,inactive,inactive,inactive,inactive,–,–,–,–,–,–
CC(=O)O[C@H]1[C@@]2(O)C[C@H](C)[C@H](OC(=O)c3ccccc3)[C@@H]2[C@@H](OC(=O)CO)[C@]2(OC(C)=O)C[C@H]3C(=O)C(C)(C)C[C@@H]3[C@@]1(C)[C@H]2OC(C)=O,inactive,inactive,inactive,inactive,inactive,inactive,–,–,–,–,–,–
O=C(Nc1ccnc(NC(=O)C2CC2)c1)c1c(Cl)cccc1Cl,inactive,inactive,inactive,inactive,inactive,inactive,–,–,–,–,–,–
CNC(=O)c1cc(Oc2ccc(NC(=O)c3cccc(C(F)(F)F)c3)cc2)ccn1,inactive,inactive,inactive,inactive,inactive,inactive,–,–,–,–,–,–
C=CC1(C)CC(O)C(C(=C)C(=O)OC)C(O)C1C(=C)CO (centres undefined),inactive,inactive,inactive,inactive,inactive,inactive,–,–,–,–,–,–
O=S(=O)(Cc1ccccc1)Nc1ccc(-c2ccc3c(cnn3-c3ccc(F)cc3)c2)c(C(F)(F)F)c1,inactive,inactive,inactive,inactive,inactive,inactive,–,–,–,–,–,–
C=C1C(=O)O[C@@H]2/C=C(\C)CC/C=C(\C)CC[C@@H]12,inactive,inactive,inactive,inactive,inactive,inactive,–,–,–,–,–,–
CC[C@H]1CN(c2nc(N)c(C(N)=O)nc2Cl)CCN1C1CCN(Cc2ccc(Cl)cc2)CC1,inactive,inactive,inactive,inactive,inactive,inactive,–,–,–,–,–,–
C=CC(=O)Nc1cc(-n2c(=O)ccc3cnc4ccc(-c5ccc(NS(C)(=O)=O)cc5)cc4c32)ccc1C,inactive,inactive,inactive,inactive,inactive,inactive,–,–,–,–,–,–
CN1CCN(S(=O)(=O)c2ccc(-c3cnc(N)c(C(=O)Nc4cccnc4)n3)cc2)CC1,inactive,inactive,inactive,inactive,inactive,inactive,–,–,–,–,–,–
Cn1c(=O)c2c(ncn2Cc2ccc(C(C)(C)C)cc2)n(C)c1=O,inactive,inactive,inactive,inactive,inactive,inactive,–,–,–,–,–,–
CCc1ccccc1OC[C@@H](O)CN[C@H]1CCCc2ccccc21,inactive,inactive,inactive,inactive,inactive,inactive,–,–,–,–,–,–
O=C(NCCO)c1cccc(-c2cc(Nc3ccc(OC(F)(F)F)cc3)ncn2)c1,inactive,inactive,inactive,inactive,inactive,inactive,–,–,–,–,–,–

Structure (SMILES),Potency [1],Potency [2],Potency [3],Potency [4],Potency [5],Potency [6],"activity, negative = inhibition [1]","activity change, negative = inhibition [2]","activity change, negative = inhibition [3]","activity change, negative = thiol reactive [4]","activity, negative = inhibition [5]",redox activity (% of DA3003) [6]
N#Cc1ccc(O[C@@H]2c3ccccc3C[C@H]2N2CCC[C@@H](N)C2)c(Cl)c1,inactive,inactive,inactive,inactive,inactive,inactive,–,–,–,–,–,–
CC1=C2C[C@@]3(C)C(CCC[C@@H]3C)C(O)C2OC1=O (some centres undefined),inactive,inactive,inactive,inactive,inactive,inactive,–,–,–,–,–,–
CC(C)CCNC(=O)c1ccc2c(c1)nc(Nc1n[nH]c3ccc(-c4ccccc4OC(F)(F)F)cc13)n2C1CCC(O)CC1 (centres undefined),inactive,inactive,inactive,5.32 µM (active),inactive,inactive,–,–,–,–,–,–
CNC(=O)[C@@H](c1ccccc1)N1CCc2cc(OC)c(OC)cc2[C@@H]1CCc1ccc(C(F)(F)F)cc1,inactive,inactive,inactive,inactive,inactive,inactive,–,–,–,–,–,–
CCC(CC)C(=O)OC12C(OC(=O)C(C)C)C(C)C3(O)C(C=C(CO)CC4(O)C(=O)C(C)=CC43)C1C2(C)C (centres undefined),inactive,inactive,inactive,inactive,inactive,inactive,–,–,–,–,–,–
CC(=O)NC[C@H]1CN(c2ccc(N3CCSCC3)c(F)c2)C(=O)O1,inactive,inactive,inactive,inactive,inactive,inactive,–,–,–,–,–,–
O=C(Nc1ccc(-n2nc(C(F)(F)F)cc2C(F)(F)F)cc1)c1ccncc1F,inactive,inactive,inactive,inactive,inactive,inactive,–,–,–,–,–,–
COc1cc(C(=O)NCC2(N(C)C)CCCC2)cc(OC)c1OCc1ccccc1,inactive,inactive,inactive,inactive,inactive,inactive,–,–,–,–,–,–
O=[N+]([O-])c1cn2c(n1)OC[C@@H](OCc1ccc(-c3ccc(OC(F)(F)F)cc3)nc1)C2,inactive,inactive,inactive,inactive,inactive,inactive,–,–,–,–,–,–
CC(C)(O)C1CC(=O)C2(C)C(CCC3(C)C(c4ccoc4)OC(=O)C4OC432)C12CCC(=O)OC2 (centres undefined),inactive,inactive,inactive,inactive,inactive,inactive,–,–,–,–,–,–
C/C(=C\CCC(C)C1=CCC2(C)OC3=C(CC12)C(=O)C(O)CC3)CO (centres undefined),inactive,inactive,inactive,inactive,inactive,inactive,–,–,–,–,–,–
CCCCNc1ncc(-c2ccc(CN3CCOCC3)cn2)c(NC2CCC(O)CC2)n1 (centres undefined),inactive,inactive,inactive,inactive,inactive,inactive,–,–,–,–,–,–
O=C(Nc1ccc(N2C(=O)[C@@H]3[C@H](C2=O)[C@@H]2C=C[C@H]3C2)c(Cl)c1)c1ccccn1,inactive,inactive,19 µM (active),inactive,inactive,inactive,–,–,–,–,–,–
COc1cc(F)c(C(C)C)cc1-c1ccc(C(F)(F)F)cc1CN1C(=O)OC(c2cc(C(F)(F)F)cc(C(F)(F)F)c2)C1C (centres undefined),inactive,inactive,inactive,inactive,inactive,inactive,–,–,–,–,–,–
C=C1CC[C@@H]2[C@](C)(CO)[C@H](O)CC[C@@]2(C)[C@@H]1CC(O)C1=CCOC1=O (some centres undefined),inactive,inactive,inactive,inactive,inactive,inactive,–,–,–,–,–,–
CC/C=C\CC1C(=O)C=CC1(CCCCC1CCC(=O)O1)OC(C)=O (centres undefined),inactive,inactive,inactive,inactive,inactive,inactive,–,–,–,–,–,–
COc1cc(O)c2c(c1)C1OC1C[C@H](O)[C@H](O)C(=O)/C=C\C[C@H](C)OC2=O (some centres undefined),inactive,inactive,inactive,inactive,inactive,inactive,–,–,–,–,–,–
Cc1cc(-c2nc(-c3ccc(OC(F)(F)F)cc3)no2)nn1Cc1ccnc(N2CCN(C3CC3)CC2)c1,inactive,inactive,inactive,inactive,inactive,inactive,–,–,–,–,–,–
CC(C)n1nc(C#Cc2ccccc2)c2c(N)ncnc21,inactive,inactive,inactive,inactive,inactive,inactive,–,–,–,–,–,–
Cc1ccc(C(C)C)c(O[C@@H]2O[C@H](CO)[C@@H](O)[C@H](O)[C@H]2O)c1,inactive,inactive,inactive,10.4 µM (active),inactive,inactive,–,–,–,–,–,–
COc1ccccc1N1CCN(CC[C@@](C)(C(=O)C2CCCCC2)c2ccccc2)CC1,inactive,inactive,inactive,inactive,inactive,inactive,–,–,–,–,–,–
C/C=C(/C)C(=O)OC1CC(C)(C)CC2C3=CCC4C5(C)CCC(O[C@@H]6O[C@H](C(=O)O)[C@@H](O)[C@H](O)[C@H]6O[C@@H]6O[C@H](CO)[C@H](O)[C@H](O[C@@H]7OC[C@H](O)[C@H](O)[C@H]7O[C@@H]7O[C@H](CO)[C@@H](O)[C@H](O)[C@H]7O)[C@H]6O)C(C)(C)C5CCC4(C)C3(C)C(O)C(O)C12CO (some centres undefined),–,–,–,–,–,–,-3.11% [at 9.52 µM],-1.81% [at 9.73 µM],1.87% [at 11.6 µM],199% [at 11.5 µM],4.03% [at 11.6 µM],15.7% [at 11.5 µM]

# From PubChem BioAssay (NCATS)
